In all, about 230,000 compounds went through this assay and fewer than 10 were called active. Not shown: some 3% with an inconclusive outcome. The call rests on the fitted dose curve; in most records, active means well fitted curve in the direction sought with a large enough effect; inconclusive means small, poorly fitted or top-dose-only effect, or effect the other way, or another doubt; inactive means no such curve, though single readings can be large or run the other way. These entries were drawn from the full list.
What follows are compounds tested against Runt-related transcription factor 1 (Homo sapiens) + Core-binding factor subunit beta (Homo sapiens) (UniProt Q01196+Q13951) (assay: qHTS Assay for Compounds Blocking the Interaction Between CBF-beta and RUNX1 for the Treatment of Acute Myeloid Leukemia). Conditions: AlphaScreen CBFb-His/RUNX1-biotin binding, biochemical; series mostly up to 59.8 µM.
Sequence of Runt-related transcription factor 1 (Homo sapiens) + Core-binding factor subunit beta (Homo sapiens) (Q01196 whole entry, looked up): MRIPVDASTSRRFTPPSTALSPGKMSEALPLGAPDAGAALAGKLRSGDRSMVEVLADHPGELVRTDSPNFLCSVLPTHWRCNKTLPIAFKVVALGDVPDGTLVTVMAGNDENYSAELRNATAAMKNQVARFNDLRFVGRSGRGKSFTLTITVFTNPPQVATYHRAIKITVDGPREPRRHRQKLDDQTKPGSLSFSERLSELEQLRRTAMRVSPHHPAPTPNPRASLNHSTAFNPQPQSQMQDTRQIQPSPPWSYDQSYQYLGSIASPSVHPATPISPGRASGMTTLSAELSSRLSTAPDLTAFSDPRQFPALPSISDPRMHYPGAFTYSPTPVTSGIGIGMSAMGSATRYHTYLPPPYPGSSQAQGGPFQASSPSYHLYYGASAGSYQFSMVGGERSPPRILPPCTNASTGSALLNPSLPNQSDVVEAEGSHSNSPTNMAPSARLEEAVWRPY
Sequence of Runt-related transcription factor 1 (Homo sapiens) + Core-binding factor subunit beta (Homo sapiens) (Q13951 whole entry, looked up): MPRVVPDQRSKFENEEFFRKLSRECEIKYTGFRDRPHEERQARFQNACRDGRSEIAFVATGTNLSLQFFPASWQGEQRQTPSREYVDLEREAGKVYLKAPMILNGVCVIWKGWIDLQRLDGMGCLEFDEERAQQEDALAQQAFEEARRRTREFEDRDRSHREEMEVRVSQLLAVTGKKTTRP
Source text: NIH Chemical Genomics Center [NCGC]
NIH Molecular Libraries Probe Production centers Network [MLPCN]
Assay Submitter (PI): Paul Liu
Core Binding Factor (CBF) abnormalities are associated with 20-25% of all acute myeloid leukemias (AML), of which 5-10% are further sub classified as acute myelomonocytic leukemia with eosinophilia, also known as M4Eo in the FAB classification scheme. This subtype of leukemia is usually associated with chromosome 16 inversion (p13:q22). Chromosome 16 inversion results in formation of the fusion oncogene CBFB-MYH11, which encodes the fusion protein CBF-beta-SMMHC.
It has been hypothesized that the interference of CBF-beta and RUNX1 binding could have therapeutic implications for patients with CBF mediated leukemias. We developed a CBF-beta and RUNX1 binding assay in AlphaScreenTM format and optimized it for high throughput screening to search for inhibitors. The goal of this project is to screen MLPCN's compound collection (MLSMR) for identifying the inhibitors of the interaction between CBF-beta and RUNX1 proteins as research probes. If these probes work well in the animal models, the ultimate goal of this project is to development a new drug treatment for this disease.
This assay can not be used to assess how apparent inhibitors interfere with protein binding, and whether inhibitors specifically bind to either protein. Disruption of this protein-protein interaction, through any mechanism, is the intended target activity.
NCGC Assay Protocol Summary:
Step, Parameter, Description
(1) Reagent, 3 uL CBFb-His/RUNX1-biotin mix incubated together for 20 minutes at room temperature (30 nM each)
(2) Compound or control, 23 nL compound stock solution
(3) Incubation, 15 minutes at Room temperature
(4) Reagent, 1 uL 50 ng each of beads (Nickel beads and streptavidin beads)
(5) Incubation, 90 minutes at Room temperature
(6) Detection, Excitation=365 nm Emission=440 nm, Envision reader in AlphaScreenTM mode
Keywords: MLSMR, MLPCN, NIH Roadmap, qHTS, NCGC, Core binding factor, CBF, CBF-beta, Acute myeloid leukemia
Further: % of control where 0% means no effect.

activity, negative = inhibition, inactive:
CN(C)/C=C(/C(=O)c1ccc(F)cc1)S(=O)(=O)c1ccc(F)cc1
COc1ccc(C2c3[nH]c4ccccc4c3CCN2CCCn2cccn2)cc1C (stereo not drawn)
S=c1nc(C23CC4CC(CC(C4)C2)C3)nc2sccn12
Cc1ccc(-c2ccc(/C=C(\C#N)C(N)=S)o2)c([N+](=O)[O-])c1
Cc1cccc(N2CCN(C(=O)c3cccc(S(=O)(=O)N4CCc5ccccc5C4)c3)CC2C)c1 (stereo not drawn)
CCO[C@@H]1OC(C(=O)NC2CC2)=C[C@H](C)[C@H]1CCCO
CCC1(CC)C(=O)C2=C3C1[C@H](C(=O)OC)C=C(C(=O)OC)C[C@H]3[C@H]1C(=O)N(Cc3ccccc3)C(=O)[C@H]1[C@H]2C (stereo partly drawn)
CC(=O)OCC(NC(=O)C(Cc1ccccc1)NC(=O)OC(C)(C)C)C1OC(n2ccc(=O)[nH]c2=O)C(OC(C)=O)C1OC(C)=O (stereo not drawn)
COc1cc(S(=O)(=O)N2CCOCC2)ccc1NC(=O)COc1ccc(N(C)S(=O)(=O)c2ccc(C)cc2)cc1
CNC(=O)/C(C#N)=C/c1c(F)cccc1Cl
CCCCNC(=O)CSc1nc2ccc(NC(=O)CSc3nnc(N)s3)cc2s1
CN(CC(=O)Nc1ccc(F)cc1)CC(=O)Nc1ccc(Cl)c(S(=O)(=O)N2CCOCC2)c1
NC(=O)c1ccc(NC(=O)COC(=O)c2c3c(nc4ccccc24)/C(=C\c2ccc4c(c2)OCO4)CCC3)cc1
COc1cc(OC)c2c(C)cc(=O)oc2c1C(CCN1CCCCC1)c1ccc(N(C)C)cc1 (stereo not drawn)
Cc1cc(C(=O)NCCc2ccc(Cl)cc2)n(-c2ccccc2)n1
Cc1ccc(CNC(=O)C2(C(F)(F)F)C/C(=C\Cc3ccccc3)CCCO2)o1 (stereo not drawn)
CCCN1CCC(=O)N(C(CSc2ccc(C)cc2)Cc2ccccc2)CC1 (stereo not drawn)
Cn1ncc(N2CCN(S(=O)(=O)c3ccc(Br)cc3)CC2)c(Cl)c1=O
CC1(C)OC(C(O)(c2ccccc2)c2ccccc2)C(C(O)(c2ccccc2)c2ccccc2)O1 (stereo not drawn) 6.37% [at 13.1 µM]
CCc1c(C)nc2c(-c3ccccc3)c(C)nn2c1Nc1ccc(NC(C)=O)cc1
Cn1ncc2c(NNC(=O)Cc3cccc4ccccc34)ncnc21
O=c1ccn([C@@H]2O[C@H](COP(=O)(O)OP(=O)(O)OP(=O)(O)O)[C@@H](O)[C@H]2O)c(=O)[nH]1
CCC/C(C)=N\Nc1nc2c(c(=O)n(C)c(=O)n2C)n1C
O=C1CN(Cc2ccccc2)S(=O)(=O)c2ccccc21
CCc1nnc(NC(=O)[C@@H](NC(=O)c2cccc(C)c2)C(C)C)s1
O=[N+]([O-])c1ccccc1S(=O)(=O)Nc1cccc2cccnc12
N#Cc1c(C(F)(F)F)cc(-c2cccs2)nc1N1CCCCC1
COc1ccc2nc(NC(=O)[C@@H]3CCCN3C(=O)c3cccs3)sc2c1
Cc1ccc(OCCCCN2CCCCC2)c(Br)c1
C[C@H]1Cc2c(-c3ccccc3)nc3c(c2CO1)CN(C(=O)C1CC1)CC3 -2.96% [at 13.1 µM]
COc1ccc(-c2nc3c(c4c2C[C@H](c2ccccc2)OC4)CN(S(=O)(=O)c2c(C)noc2C)CC3)c(C)c1 2.29% [at 13.1 µM]
CCOC(=O)C1=C(CSc2nnnn2C)N(C)C(=O)NC1c1ccccc1 (stereo not drawn)
COc1ccc(SC[C@H](Cc2ccccc2)N2CCN(CCc3ccccc3)CCC2=O)cc1
CON(C)S(=O)(=O)c1ccc2c(c1)NC(=O)C1CCCN21 (stereo not drawn)
O=C(NCCc1ccccn1)c1cccnc1Oc1ccc(Cl)cc1
COc1ccc(SCCN2CCN(CC(C)C)CCC2=O)cc1
Cc1ccccc1C(OCCN(C)C)C1CCCCC1 (stereo not drawn)
COC(=O)c1ccc(C(NC(=O)OCc2ccccc2)/C(F)=C/[C@@H](C)C(=O)O)cc1 (stereo partly drawn)
C[C@@H]1O[C@@H](OC[C@H]2O[C@@H](Oc3cc(O)c4c(c3)O[C@H](c3ccc(O)c(O)c3)CC4=O)[C@H](O)[C@@H](O)[C@@H]2O)[C@H](O)[C@H](O)[C@H]1O
COc1ccc(NC(=O)CSc2ncnc3[nH]ncc23)cc1
COc1ccc(-c2nc3c(c4c2C[C@H](c2ccccc2)OC4)CN(C(=O)c2cccnc2)CC3)c(C)c1 2.51% [at 13.1 µM]
CC1CCN(C(=S)c2ccc(-c3ccc(Cl)cc3Cl)o2)CC1
O=C(/C=C/c1ccc(OCc2c(F)cccc2Cl)cc1)N1CCOCC1
OCCC(O)CO (stereo not drawn)
COc1ccc2cc(-c3[nH]ncc3CNCCn3nc(C)cc3C)ccc2c1
COC(=O)c1ccc([C@@H](O)[C@H](C)C(=O)CC(=O)OC(C)(C)C)cc1
O=C(Nc1cc(C(=O)Nc2ccc(S(=O)(=O)O)cc2)cc(C(=O)Nc2ccc(S(=O)(=O)O)cc2)c1)Nc1cc(C(=O)Nc2ccc(S(=O)(=O)O)cc2)cc(C(=O)Nc2ccc(S(=O)(=O)O)cc2)c1
Cc1ccccc1C(CC(=O)c1cccs1)C(C#N)C#N (stereo not drawn)
CC[C@H](C)[C@H](NC(=O)[C@@H](N)CCC(=O)O)C(=O)N[C@@H](CC(C)C)C(=O)N[C@@H](CC(=O)O)C(=O)N[C@H](C(=O)N1CCC[C@H]1C(=O)N[C@@H](CO)C(=O)N[C@H](C(=O)O)[C@@H](C)O)C(C)C
CCCCOc1ccc(C(=O)N/C(=C/C=C/c2ccccc2)C(=O)N2CCOCC2)cc1
CC(Oc1cccc(NC(=O)c2cccs2)c1)C(=O)c1ccccc1 (stereo not drawn)
Cc1cccc(Nc2nc3c(S(=O)(=O)c4ccccc4)nnn3c3ccccc23)c1C
CCO[C@@H]1OC(C(N)=O)=C[C@H](c2ccc(Br)cc2)[C@H]1CCCO
O=c1c(O)c(-c2ccc(O)cc2)oc2ccccc12
N=c1n(CCc2ccccc2)c2ccccc2n1Cc1ccccc1F
O=C1CCC(=O)N(O)CCCCCNC(=O)CCC(=O)N(O)CCCCCNC(=O)CCC(=O)N(O)CCCCCN1
CC1CN(c2nc(-c3ccccc3)nnc2-c2ccccc2)CC(C)O1 (stereo not drawn)
CCOCCCNCc1ccc(OCc2ccc(F)cc2)c(OC)c1
O=C(NCc1ccco1)c1ccc(NS(=O)(=O)c2cccc([N+](=O)[O-])c2)cc1
COc1cc(OC)c2c(c1C(CCN1CCCCC1)c1ccc(N(C)C)cc1)OC(=O)CC2c1ccc(N(C)C)cc1 (stereo not drawn)
O=C(NCC1CCCO1)c1ccccc1-c1nc(-c2ccccc2Cl)no1 (stereo not drawn)
COc1ccc(CCNC(=O)CSc2nc(-c3ccc(OC)c(OC)c3)ccc2C#N)cc1
COc1ccc(C[C@H](C(=O)O)N2C(=O)c3ccc(C(=O)O)cc3C2=O)cc1
O=C(N/N=C/c1ccc(Cl)cc1)c1nc2ccc([N+](=O)[O-])cc2c(=O)[nH]1
COc1ccc(-c2ccc(OC)c(C3C4C=CCC(C)C4C(=O)N3Cc3ccccc3)c2)cc1C (stereo not drawn)
O=S(O)S(=O)(=O)O
CCN(CC)N=Nc1cccc(NC(C)=O)c1
Cc1cc(N(C)C)nc(Cl)n1
CN(C)C(=O)c1ccc2c(c1)C1C3CCC(C3)C1C(c1ccccc1)N2 (stereo not drawn)
COC(=O)c1c(C)oc(C)c1S(=O)(=O)Nc1ccc(C(C)C)cc1
O=C(/C=C/c1ccc2c(c1)OCO2)NCc1cn2cc(Cl)ccc2n1
C=CCCC(=O)Nc1nc(C)c(-c2csc(Nc3ccc(Cl)cc3)n2)s1
COc1ccc2[nH]c3c(C)c4cc[n+](C)cc4c(C)c3c2c1
CCCCCCCC1=Cc2ccc(F)cc2C(C(C(=O)OC)C(=O)OC)N1C(=O)OC (stereo not drawn)
CCOC(OCC)OCC
Cc1ccc(-c2nnc(-n3nnc4ccccc43)c3ccccc23)cc1
COc1ccc(C2CC(O)(c3ccccc3)Oc3cc(C)cc(C)c32)cc1 (stereo not drawn)
CC(=O)Nc1ccc(S(=O)(=O)N2N=NC3C2C2CC4C3(CN(C(=O)OC(C)(C)C)S4(=O)=O)O2)cc1 (stereo not drawn)
C=C1CCN(C(CC(C)C)C(=O)NCc2cc(OC)c(OC)c(OC)c2)S(=O)(=O)c2ccccc21 (stereo not drawn)
COc1cc(NC(=S)N2CCCC(C)C2)c(OC)cc1Cl (stereo not drawn)
COC(=O)CCc1ccccc1S(=O)(=O)N(CCC(=O)OC)Cc1ccccc1
OC1CCCN(c2ncnc3c2nnn3Cc2c(F)cccc2Cl)C1 (stereo not drawn)
COc1ccc(CN2CCC(=O)c3ccccc3S2(=O)=O)cc1
COc1ccc(C2/C=C\CN(Cc3ccco3)C(C)C(=O)N2Cc2ccc(F)cc2)cc1 (stereo not drawn)
CCCCc1nn(-c2ccccc2C(F)(F)F)c(=O)n1Cc1ccc(-c2ccccc2S(=O)(=O)NC(=O)c2sccc2C)cc1
O=c1[nH]nc(SCCS(=O)(=O)c2ccc(F)cc2)n1-c1ccccc1C(F)(F)F
O=C(O)c1ccc(NS(=O)(=O)c2ccc3c(c2)C(=O)c2cc(S(=O)(=O)Nc4ccc(C(=O)O)cc4)ccc2-3)cc1
COc1ccc(N)c(OC)c1
COc1ccc(NC(=O)C2C3C=CC(C3)C2C(=O)NCc2ccccn2)c(OC)c1 (stereo not drawn)
COc1cccc(OC)c1C(=O)NC(=S)Nc1ccc(N2CCOCC2)c(Cl)c1
Cn1c(=O)c2c(-c3cccc(Br)c3)c(C#N)c(N)nc2n(C)c1=O
O=C(NCC1CC1)C1(C(F)(F)F)C/C(=C\CCO)CCCO1 (stereo not drawn)
CCN(CC)/[N+]([O-])=N/Oc1cc(O/[N+]([O-])=N/N2CCCC2CO)c([N+](=O)[O-])cc1[N+](=O)[O-] (stereo not drawn)
